Laboratory results: PubChem BioAssay AID1851 (National Center for Advancing Translational Sciences (NCATS), 2009)
The campaign covered roughly 16,000 compounds. About 4,000 (25%) were called active. Not shown: some 26% with an inconclusive outcome. The call rests on the fitted dose curve; in most records, active means well fitted curve in the direction sought with a large enough effect; inconclusive means small, poorly fitted or top-dose-only effect, or effect the other way; inactive means no such curve, though single readings can be large or run the other way. Not all results are given here.

Each compound was assayed against Cytochrome P450 2C9 (Homo sapiens) (UniProt P11712) (assay: Cytochrome panel assay with activity outcomes). Settings: recombinant CYP, pro-luciferin dealkylation, luminescence, p450-cyp2c9; series mostly up to 57.1 µM.
Sequence of Cytochrome P450 2C9 (Homo sapiens) (P11712 whole entry, looked up): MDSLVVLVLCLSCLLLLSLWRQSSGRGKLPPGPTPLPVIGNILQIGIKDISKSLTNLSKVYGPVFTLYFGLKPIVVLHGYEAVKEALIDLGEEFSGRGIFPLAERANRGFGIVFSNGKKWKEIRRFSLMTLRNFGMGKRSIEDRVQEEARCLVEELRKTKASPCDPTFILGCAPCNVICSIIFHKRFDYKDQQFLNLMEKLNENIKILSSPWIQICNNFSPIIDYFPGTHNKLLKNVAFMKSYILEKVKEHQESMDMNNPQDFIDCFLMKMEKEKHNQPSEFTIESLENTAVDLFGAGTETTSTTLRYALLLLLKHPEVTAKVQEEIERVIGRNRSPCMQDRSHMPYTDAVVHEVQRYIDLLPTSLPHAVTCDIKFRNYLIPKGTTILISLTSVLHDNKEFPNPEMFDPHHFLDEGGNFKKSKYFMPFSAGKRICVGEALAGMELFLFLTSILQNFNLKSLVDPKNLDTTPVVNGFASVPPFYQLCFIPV
On the % scale 0 is the no-effect control and ±100 the full control effect.

activity, negative = inhibition, inactive:
CN(C)Cc1ccccc1-c1ccc2ncnc(NC3CCNCC3)c2c1 7.8% [at 2.29 µM]
Cc1ccc(S(=O)(=O)O[C@H]2C[C@@H](C(C)(C)C)CC[C@@H]2c2ccccc2)cc1 5.88% [at 11.4 µM]
O=C(Nc1ccc(Nc2ccc3c(c2)C(=O)c2ccccc2C3=O)c2c1C(=O)c1ccccc1C2=O)c1ccccc1 -2.6% [at 11.4 µM]
Cc1cc(Cl)nc(NC(=O)CSc2ccc(Cl)cc2)n1 -1.09% [at 11.4 µM]
CN(C)Cc1ccccc1-c1cc(NCc2cccs2)ncn1 12.8% [at 2.29 µM]
C[N+](C)(C)c1ncnc2c1ncn2[C@@H]1CCCCO1 8.84% [at 11.4 µM]
CO[C@@H]1/C=C\O[C@]2(C)Oc3c(C)c(O)c4c(O)c(cc(O)c4c3C2=O)NC(=O)/C(C)=C\C=C/[C@H](C)[C@@H](O)[C@H](C)[C@H](O)[C@H](C)[C@H](OC(C)=O)[C@@H]1C -6.49% [at 11.4 µM]
CO[C@@H]1COC(=O)C/C=C\[C@H](C)[C@H](OC)COC(=O)[C@H]2CCCN2C(=O)C/C=C\[C@H]1C 13.8% [at 11.4 µM]
COc1ccccc1CNc1nc(-c2ccccc2CN(C)C)nc2ccccc12 5.51% [at 2.29 µM]
Cc1cnc(CNc2ccnc(-c3ccc(N(C)C)cc3)n2)cn1 1.73% [at 2.29 µM]
C/C(CCN1CCc2nc(-c3ccccc3)c(-c3ccccc3)cc2C1)=N\O[C@@H](C)CN1CCCc2nc(C)c(C)cc21 -19.9% [at 11.4 µM]
COc1ccc2[nH]cc(CCNc3ncncc3-c3cccnc3)c2c1 0.571% [at 2.29 µM]
Nc1nc2c(c(=O)[nH]1)N[C@H](CCNc1ccc(C(=O)O)cc1)CN2 10.2% [at 11.4 µM]
c1ccc2c(CC3NCCN3)cccc2c1 -9.35% [at 11.4 µM]
NCS(=O)(=O)O -4.35% [at 11.4 µM]
N#Cc1cccc(-c2nccc(NCc3cccs3)n2)c1 5.43% [at 2.29 µM]
C[N+](C)([O-])CCC=C1c2ccccc2CCc2ccccc21 -29.7% [at 11.4 µM]
CN1CCN(CCCBr)CC1 18% [at 11.4 µM]
CC1(C)S[C@@H]2[C@H](NC(=O)[C@@H](N)c3ccccc3)C(=O)N2[C@H]1C(=O)O[C@H]1OC(=O)c2ccccc21 -24.3% [at 25.6 µM]
Nc1nc(N)nc(CCCc2nc(N)nc(N)n2)n1 9.16% [at 11.4 µM]
NN(CC(=O)O)CC(=O)O 17.7% [at 11.4 µM]
Cc1ccc(C(C)C)n1C(=O)OC(C)(C)C 0.745% [at 11.4 µM]
Fc1ccc(Nc2ccnc(-c3ccoc3)n2)cc1 9.66% [at 2.29 µM]
CN(C)CCOC(=O)c1ccc(N)cc1 -8.18% [at 11.4 µM]
CC(C)=C[C@H]1[C@@H](C(=O)Oc2ccccc2C(C)C)C1(C)C -15.1% [at 11.4 µM]
CC(C)=CCC/C(C)=C/CO/N=C1/C[C@@H](O)[C@@H](O)[C@@H]2[C@@H]3C(=O)N(Cc4ccccc4)C(=O)[C@H]3CC[C@H]12 -1.37% [at 11.4 µM]
CC(C)=CCC/C(C)=C/CO/N=C1/C[C@@H](O)[C@@H](O)[C@@H]2[C@@H]3C(=O)N(C(C)(C)C)C(=O)[C@H]3CC[C@H]12 23% [at 11.4 µM]

AC50, active:
Cc1ccc(C)c(Cn2c(C(=O)OC(C)C)cc3c2ccn3C)c1 8.91 µM
COc1ccc(N2CCC(CNC(=O)Nc3ccc(OC)cc3OC)C2)cc1 (stereo not given) 17.8 µM
O=c1c(-c2ccccc2)nc2cnc(Oc3cccc(Cl)c3)nc2n1C1CC1 0.251 µM
O=C(c1ccncc1)N1CCC2(CCCN(C(c3ccccc3)c3ccccc3)C2)CC1 5.01 µM
COc1ccc(Oc2ncc3nc(-c4cccs4)c(=O)n(C)c3n2)cc1 3.16 µM
O=C(c1ccco1)N1CCC[C@@]2(CCN(c3cccc(-c4ccccc4)c3)C2)C1 5.01 µM
O=C(CCN1CCN(c2ccccc2F)CC1)Nc1ccccc1F 3.98 µM
c1ccc2c(CSc3nnc(-c4ccncc4)o3)cccc2c1 0.178 µM
COC(=O)c1cc2c(ccn2-c2ccc(F)cc2)n1CC(C)C 10 µM
COc1ccc(-c2cc(C(F)(F)F)nc(NC3CCCC3)n2)cc1OC 7.94 µM
CC(NC(=O)c1ccccc1)c1nc2ccccc2n1Cc1ccccc1F (stereo not given) 5.62 µM
COC(=O)[C@@]1(Cc2ccccc2)[C@H]2c3cc(C(=O)N4CCCC4)n(Cc4nc5ccccc5[nH]4)c3C[C@H]2CN1C(=O)c1ccccc1 1 µM
COC(=O)N1CCC2(CCCN(Cc3ccc(C#N)cc3)C2)CC1 12.6 µM
CCOC(=O)c1c(-c2ccccc2)nc2c(C)cccn12 11.2 µM
CCOC(=O)c1cc2sc(C)cc2n1CCCN1C(=O)c2ccccc2C1=O 3.55 µM
Cc1ccc2[nH]c3c(c2c1)CN(C(=O)CN1c2ccc(F)cc2CCC1C)CC3 (stereo not given) 10 µM
CC(C)(C)c1nnc(NC(=O)c2cc(-c3ccccc3)nc3ccccc23)s1 7.08 µM
COc1ccccc1CCn1c(=O)c(-c2cccs2)nc2cncnc21 2.51 µM
Cc1ccc(OCC(O)Cn2c3ccccc3c3ccccc32)cc1 (stereo not given) 4.47 µM
CCOC(=O)c1ccc(S(=O)(=O)Nc2ccc3cn[nH]c3c2)cc1 0.794 µM
CC(C)C(=O)N1CCN(c2ccccc2NC(=O)c2cccc(Cl)c2)CC1 14.1 µM
Cc1cc([N+](=O)[O-])ccc1-c1ccc(C2Nc3ccccc3C(=O)N2O)o1 (stereo not given) 2.82 µM
CCCC[C@@H]1C[C@H]1C(NC(=O)c1ccccc1)c1ccccc1 (stereo not given in full) 7.94 µM
COc1ccc(NC(=O)CSc2nnc(C3CC3)n2-c2ccccc2)cc1 10 µM
Cc1cccc(NC(=O)CSc2nnc(-c3ccco3)c(-c3ccco3)n2)c1C 1.78 µM
CC#CCCCC(=O)Nc1cc(OC)nc(OC)n1 11.2 µM
Cc1nn(S(=O)(=O)c2cccs2)c(C)c1Sc1ccc([N+](=O)[O-])cc1 4.47 µM
Cn1c(-c2sccc2OCc2ccccc2)n[nH]c1=S 11.2 µM
CC1=C(C(=O)Nc2cccnc2)C(c2cccnc2)n2nc(-c3cccs3)nc2N1 (stereo not given) 8.91 µM
CCCCCn1c(CN2CCN(c3cc(Cl)ccc3C)CC2)nc2c1c(=O)[nH]c(=O)n2C 3.55 µM
O=C1C2=C(NC(=S)NC2c2ccc(Cl)cc2)NC(c2ccc(Cl)cc2)N1c1ccc(Cl)cc1 (stereo not given) 11.2 µM
O=C(c1cccc(F)c1)N1CCC2(CCN(Cc3nccs3)CC2)CC1 15.8 µM
CCOC(=O)c1[nH]c(C)c(C(=O)OCC(=O)N2c3ccccc3CC2C)c1C (stereo not given) 25.1 µM
O=Nc1c(O)n(Cc2ccc(Cl)cc2)c2ccccc12 1.26 µM
CC(=O)c1ccc(NC(=O)C(Cc2ccccc2)NC(=O)c2ccco2)cc1 (stereo not given) 14.1 µM

AC50, inactive:
Cc1c(C=NCCOCc2ccccc2)cnn1C
COCCn1c(=O)c(-c2ccc(F)cc2)nc2cncnc21
CSc1ccc2c(c1)[C@H](N1CCN(C)CC1)Cc1ccccc1S2
Cc1c2c(nc3ccccc13)-c1cccc(=O)n1C2
COC(=O)C1=C(C)NC(=O)NC1c1ccsc1 (stereo not given)
CCOC(=O)c1sc2c(c1C)c(=O)c(C(=O)OCC)cn2CC
Cc1ccc(-n2c3c(c(=O)[nH]c2=O)C(NS(=O)(=O)c2ccc(C)cc2)(C(F)(F)F)C(=O)N3)cc1 (stereo not given)
CCc1ccc(NC(=O)C2CCN(S(=O)(=O)c3c(C)[nH]c(=O)[nH]c3=O)CC2)cc1
CC(=O)c1c(C)nc(-c2ccccc2)n1O
NC(=O)C(=O)O
CC(=O)NS(=O)(=O)c1ccc(NC(=S)NC(=O)C(C)(C)C)cc1
N#CCCn1c(=O)cnc2cnc(N3CCOCC3)nc21
CCOC(=O)c1c(NC(=O)C2C3CCC(O3)C2C(=O)O)sc(C)c1-c1ccc(C)cc1 (stereo not given)
O=C(/C=C\c1ccc(O)c(O)c1)O[C@@H](Cc1ccc(O)c(O)c1)C(=O)O
COc1ccccc1CN1CCC2(CCNCC2)CC1
COc1ccccc1N1CCN(CCCCNS(=O)(=O)c2cccc3c(N(C)C)cccc23)CC1
NC(=O)c1ccc(N2CCCCC2)c(N2C(=O)C3CC=CCC3C2=O)c1 (stereo not given)
O=c1c(-c2ccccc2)nc2cnc(N3CCOCC3)nc2n1C[C@H]1CCCO1
CO[C@]1(NC(=O)CSCC#N)C(=O)N2C(C(=O)O)=C(CSc3nnnn3C)CS[C@H]21
COc1ccccc1CN1CCCC2(CCNCC2)C1
CCOc1ccc(NC(=O)c2ccc(OC)cc2)cc1
COc1ccc(NC(=O)COc2ccc(CNCCCN3CCOCC3)cc2OC)cc1
Cc1ccc(NC(=O)C2C3CCCC2C3c2ccccc2)cc1C (stereo not given)
O=C(Nc1nnc(-c2ccc(Cl)cc2)o1)Nc1ccccc1Cl
COc1cc(N[C@@H](C)CCCN)c2ncccc2c1
COC(=O)N1CCC2(CCCN(Cc3ccccc3)C2)CC1
CC(C)N1CCN(c2ccc(OC[C@@H]3CO[C@@](Cn4cncn4)(c4ccc(Cl)cc4Cl)O3)cc2)CC1
O=c1c(-c2ccccc2)nc2cnc(N3CCNCC3)nc2n1-c1ccccc1
Cc1cc(=O)[nH]c2c1c(C)nn2C1CCOC(C)(C)C1 (stereo not given)
Nc1ccc(N2C(=O)c3ccccc3C2=O)c(Cl)c1
CC(=O)Nc1nnc(SCc2ccc(F)cc2)s1
COc1ccc(-n2c(=O)c(-c3cc(F)cc(F)c3)nc3cnc(N4CCOCC4)nc32)cc1
CC1(C)CC(=O)C2=C(C1)N(Cc1ccccc1)C(=O)C2(O)C(F)(F)F (stereo not given)
C=C1C(=O)O[C@@H]2[C@@H]1CC/C(C)=C\CC[C@@]1(C)O[C@H]21
CCNc1ncc2nc(-c3ccc(Cl)cc3)c(=O)n(Cc3ccc(F)cc3)c2n1
CCn1cc(C(=O)O)c(=O)c2cc(F)c(N3CCN[C@@H](C)C3)c(F)c21
N#Cc1ccc(CN2CCC3(CC2)CCN(S(=O)(=O)c2ccccc2)CC3)cc1
Cc1ccc(CC(=O)N2CC(C)OC(C)C2)cc1 (stereo not given)
